# “And” between values parts separate entries of the source, which are not always exact repeats. Equal values may be shown once. Some compounds were tested as several samples or in several runs, with calls that do not always agree. The source made the active and inactive calls. Unless noted, no rule for the calls is given here.
# How the values were obtained:
# [1] = system: Hepatitis C virus NS3 helicase; experiment: blockers of NS3h binding to ssDNA – biochemical, fluorescence polarization, LOPAC1280 library, primary screen (AID 687035; in the data active = inhibition above about 37%); conditions: Purified HCV NS3 helicase, Cy5-dT15 ssDNA binding fluorescence polarization; stronger effect = higher value; concentration not given here
# [2] = compounds altering Cy5-DNA-NS3h complex signal – biochemical, LOPAC1280, artefact control for HCV NS3 helicase inhibitor project (AID 687037); conditions: Cy5-DNA-NS3h complex fluorescence interference counterscreen
# [3] = blockers of cellular phospholipid synthesis – cell-based, LOPAC library, screen 4, primary screen (AID 1347384); conditions: animal cells, phospholipid biosynthesis inhibition screen; at 10 µM
# [4] = galactose survival enhancers in mitochondrial complex I cybrids – cell-based, galactose medium, ATP luminescence, primary screen (AID 1645843;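 active = z-score of at least 1.8 in each of two replicates, scored against plate mean and spread of sample wells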;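 also: positive z means more ATP and so rescue of galactose-driven cybrid death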); conditions: complex I mutant cybrid cells, 72 h, stronger effect = higher value
# [5] = compounds altering viability of human ES cells (AID 493140); conditions: human embryonic stem cell survival screen; stronger effect = higher value;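 also: cells exposed to compounds for four days before counting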
# [6] = P. berghei load reduction in hepatocytes – cell-based, HepG2, luciferase luminescence, HepG2 viability, primary screen (AID 624349; in the data active = parasite load remaining mostly below about 12%, no sharp cut-off; inactive = mostly above about 10%;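 also: 100% = mean of DMSO negative control wells on the same plate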); conditions: P. berghei liver stage in HepG2, luciferase luminescence, concentration not given here; parasite load remaining: stronger effect = lower value; viability: measured here: HepG2 viability without parasites
# [7] = molecular target: Mitogen-activated protein kinase 7 (Homo sapiens) (UniProt Q13164); experiment: Gal4-ERK5 driven luciferase induction – cell-based, HTS, primary screen (AID 1508626;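 active = luciferase signal above three times the same-plate solvent-only control wells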;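 also: luciferase driven by Gal4-ERK5 fusion binding five Gal4 sites before minimal TATA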); conditions: HeLa Gal4-ERK5 transactivation, 18 h, at 5 µM, stronger effect = higher value
# Chain of Mitogen-activated protein kinase 7 (Homo sapiens) (Q13164 whole entry, looked up, the tested form may be a part): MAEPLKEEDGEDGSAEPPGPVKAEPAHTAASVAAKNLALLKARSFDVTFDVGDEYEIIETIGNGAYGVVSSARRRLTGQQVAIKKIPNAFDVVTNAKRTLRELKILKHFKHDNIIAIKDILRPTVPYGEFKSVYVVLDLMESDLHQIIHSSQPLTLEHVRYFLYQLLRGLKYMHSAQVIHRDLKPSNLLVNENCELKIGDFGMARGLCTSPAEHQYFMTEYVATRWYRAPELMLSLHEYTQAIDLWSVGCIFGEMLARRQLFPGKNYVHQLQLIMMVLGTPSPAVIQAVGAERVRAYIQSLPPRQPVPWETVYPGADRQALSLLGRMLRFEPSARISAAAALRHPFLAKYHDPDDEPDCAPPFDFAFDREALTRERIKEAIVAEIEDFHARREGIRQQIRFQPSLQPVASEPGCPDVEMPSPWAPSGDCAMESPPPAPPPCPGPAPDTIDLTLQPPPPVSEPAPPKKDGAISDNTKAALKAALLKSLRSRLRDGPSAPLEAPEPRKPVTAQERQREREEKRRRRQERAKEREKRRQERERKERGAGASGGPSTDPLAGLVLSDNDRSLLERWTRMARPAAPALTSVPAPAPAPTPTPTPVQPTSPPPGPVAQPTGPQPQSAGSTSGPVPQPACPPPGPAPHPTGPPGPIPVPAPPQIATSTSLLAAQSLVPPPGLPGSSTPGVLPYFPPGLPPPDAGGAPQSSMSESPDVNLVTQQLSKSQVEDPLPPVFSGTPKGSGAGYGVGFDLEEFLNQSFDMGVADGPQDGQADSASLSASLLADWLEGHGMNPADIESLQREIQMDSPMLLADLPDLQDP
# [8] = molecular target: NAD(+) hydrolase SARM1 (Homo sapiens) (UniProt Q6SZW1); experiment: blocking NAD cleavage by SARM1 SAM-TIR – cell lysate, NAD-Glo luminescence (AID 1508614;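 active = compound whose remaining NAD level is above about 45 nM, limit read from the data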;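 also: higher remaining NAD means stronger inhibition of SARM1 NADase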); conditions: SAM-TIR HEK293T lysate NADase, at 1 µM, stronger effect = higher value
# Chain of NAD(+) hydrolase SARM1 (Homo sapiens) (Q6SZW1 whole entry, looked up): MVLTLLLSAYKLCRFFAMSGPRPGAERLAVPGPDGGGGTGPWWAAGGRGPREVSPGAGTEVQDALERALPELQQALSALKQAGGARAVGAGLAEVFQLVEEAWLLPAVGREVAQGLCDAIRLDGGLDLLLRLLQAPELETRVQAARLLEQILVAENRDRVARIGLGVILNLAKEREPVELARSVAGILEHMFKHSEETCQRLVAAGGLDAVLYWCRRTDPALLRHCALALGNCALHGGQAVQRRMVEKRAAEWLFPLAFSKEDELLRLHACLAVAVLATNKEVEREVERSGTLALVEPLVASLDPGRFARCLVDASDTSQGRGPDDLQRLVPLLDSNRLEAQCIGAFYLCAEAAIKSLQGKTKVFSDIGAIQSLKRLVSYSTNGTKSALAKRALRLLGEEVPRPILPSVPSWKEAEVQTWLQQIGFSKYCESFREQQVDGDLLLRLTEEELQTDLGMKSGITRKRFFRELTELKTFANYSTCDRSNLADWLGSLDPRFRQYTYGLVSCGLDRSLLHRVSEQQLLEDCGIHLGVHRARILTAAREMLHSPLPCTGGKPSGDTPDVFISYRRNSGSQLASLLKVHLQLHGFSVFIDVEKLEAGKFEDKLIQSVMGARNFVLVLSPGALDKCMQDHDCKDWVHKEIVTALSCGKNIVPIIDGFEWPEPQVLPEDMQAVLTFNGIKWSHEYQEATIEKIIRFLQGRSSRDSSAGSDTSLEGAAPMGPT
# [9] = liver-stage malaria parasite load reduction – cell-based, known kinase inhibitor set, luminescence, hepatoma host viability (AID 624392); conditions: Plasmodium liver stage in hepatoma cells, luciferase luminescence, concentration not given here; liver cell % of control: measured here: host liver cell viability; parasite % of control: stronger effect = lower value;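 also: infected cells incubated roughly two days before readout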
# [10] = growth inhibition, single agents and combos, LFS_MB_1R, cell-based, cisplatin or BGB combos, synergistic combos for chromothripsis tumors (AID 1671452; in the data active = inhibition above about 80%;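 also: cells exposed for 96 hours before readout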); conditions: LFS_MB_1R medulloblastoma cells, stronger effect = higher value
# [11] = growth inhibition, single agents and combos, CRL2098, cell-based, BGB or cisplatin IC20 combos, synergistic combos for chromothripsis tumors (AID 1671454; in the data active = inhibition above about 80%;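 also: cells exposed for 96 h before readout; 0% = vehicle DMSO and 100% = killing by high DMSO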); conditions: CRL2098 osteosarcoma cells, drug combinations, stronger effect = higher value
# [12] = growth inhibition, single agents and combos, HD-MB03, cell-based, BGB or cisplatin IC20 combos, synergistic combos for chromothripsis tumors (AID 1671455; in the data active = inhibition above about 83%;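 also: 0% = vehicle DMSO and 100% = high DMSO as cytotoxic control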); conditions: HD-MB03 medulloblastoma cells, stronger effect = higher value
# [13] = growth inhibition, single agents and combos, UWB1.289, cell-based, BGB or cisplatin combos, synergistic combos for chromothripsis tumors (AID 1671456; in the data active = inhibition above about 80%;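 also: cells exposed to compound for four days; 0% = vehicle DMSO and 100% = killing by high DMSO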); conditions: UWB1.289 ovarian carcinoma cells, stronger effect = higher value
# [14] = growth inhibition, single agents and combos, LFS_MB_2R, cell-based, cisplatin combos, synergistic combos for chromothripsis tumors (AID 1671457; in the data active = inhibition above about 80%;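 also: cells exposed to compound for four days before readout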); conditions: LFS_MB_2R medulloblastoma cells, stronger effect = higher value
# [15] = UWB1.289_BRCA1 ovarian cancer growth, cell-based, BGB or cisplatin combinations (AID 1671459; in the data active = inhibition above about 80%); conditions: UWB1.289 BRCA1 ovarian carcinoma, drug combinations, stronger effect = higher value
# [16] = drug combination toxicity in non-malignant astrocytes – cell-based, BGB or cisplatin IC20 combos, cytotoxicity control for chromothriptic childhood tumor combination screen (AID 1671460; in the data active = inhibition above about 80%;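 also: cells exposed to compounds for 96 hours before viability readout; 0% = vehicle and 100% = killing control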); conditions: Human astrocytes, viability inhibition, drug combinations, at 0.5 µM, stronger effect = higher value
# [17] = CRL1545 cell growth, single agent and combined, cisplatin and BGB IC20 combos (AID 1671464; in the data active = inhibition above about 80%;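 also: cells exposed to compound for 96 hours before readout; 0% = vehicle DMSO and 100% = high DMSO killing control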); conditions: CRL1545 osteosarcoma cells, stronger effect = higher value
# [18] = measured here: combination with cisplatin, at 0.5 µM
# [19] = measured here: combination with cisplatin, at 5 µM
compound,measurement,setting,value
COc1cc2c(cc1OC)C1CC(=O)C(CC(C)C)CN1CC2 (configuration not stated),inhibition,[1],-3% (inactive)
same,fluorescence ratio (interference),[2],1 (inactive)
same,outcome,[3],inactive
same,z-score,[4],0.245 (inactive)
C=C1C(=O)O[C@@H]2[C@H]3O[C@]3(C)CC/C=C(\C)CC[C@@H]12,survival,[5],0.167 (inactive)
same,parasite load remaining,[6],-0.555% (active) and 48% (inactive)
same,viability,[6],117% and 76.6%
same,luciferase signal,[7],92 AU (inactive)
NC(=NCCCCCCN=C(N)N=C(N)Nc1ccc(Cl)cc1)N=C(N)Nc1ccc(Cl)cc1,remaining NAD,[8],10 nM (inactive)
NC(=O)c1ccc(N(C(N)=O)c2c(F)cccc2F)nc1-c1ccc(F)cc1F,liver cell % of control,[9],98.2% and 93.2% and 92%
same,parasite % of control,[9],55.7% (inactive) and 44.1% (inactive) and 51.8% (inactive)
CC[C@H](CC[C@@H](C)[C@H]1CC[C@H]2[C@@H]3CC=C4C[C@@H](O)CC[C@]4(C)[C@H]3CC[C@]12C)C(C)C,survival,[5],9.58 (inactive)
same,parasite load remaining,[6],99.6% (inactive)
same,viability,[6],72.8%
same,luciferase signal,[7],32 AU (inactive)
CC(=O)Nc1nc(C)c(-c2ccc(Cl)c(S(=O)(=O)NCCO)c2)s1,inhibition,[10]; at 0.5 µM,1.54% (inactive)
same,inhibition,"[10]; measured here: combination with BGB IC40, at 0.05 µM",-12.3%
same,inhibition,[10]; [18],15.7%
same,inhibition,[10]; [19],14.2%
same,inhibition,[11]; at 0.5 µM,17% (inactive)
same,inhibition,"[11]; measured here: combination with BGB at IC20, at 0.5 µM",5.45%
same,inhibition,"[11]; measured here: combination with cisplatin at IC20, at 0.5 µM",52.4%
same,inhibition,[12]; at 0.5 µM,14.3% (inactive)
same,inhibition,"[12]; measured here: combo with BGB at IC20, at 0.5 µM",17.8%
same,inhibition,"[12]; measured here: combo with cisplatin at IC20, at 0.5 µM",10.3%
same,inhibition,[13]; at 0.5 µM,10.9% (inactive)
same,inhibition,"[13]; measured here: inhibition with BGB combination, at 0.05 µM",10.4%
same,inhibition,"[13]; measured here: inhibition with cisplatin combination, at 0.05 µM",1.8%
same,inhibition,[14]; at 0.5 µM,9.32% (inactive)
same,inhibition,[14]; [18],10.4%
same,inhibition,[14]; [19],43.2%
same,inhibition,"[15]; BGB combination, concentration series, at 5 µM",22.7%
same,inhibition,[15]; at 0.5 µM,6.36% (inactive)
same,inhibition,"[15]; cisplatin combination, concentration series, at 5 µM",12.2%
same,inhibition,[16],23.1% (inactive)
same,inhibition,[16]; measured here: combo with BGB IC20,23.7%
same,inhibition,[16]; measured here: combo with cisplatin IC20,25.1%
same,inhibition,[17]; at 0.5 µM,-8.22% (inactive)
same,inhibition,"[17]; measured here: with BGB IC20 combination, at 0.5 µM",-13.7%
same,inhibition,"[17]; measured here: with cisplatin IC20 combination, at 0.5 µM",-7.2%
same,inhibition,"[17]; single agent, at 0.05 µM",-0.058%
same,inhibition,"[17]; single agent, at 5 µM",1.73%

# Reference: PubChem BioAssay
